Source: article PMC5540273 (PLoS ONE, 2017)

Assays:
Details in all cases: concentration: 1 μM, replicates: in singlicate; n = 1
CDK8 = system: CDK8
CDK9 = system: CDK9
CDKL1 = system: CDKL1
CDKL2 = system: CDKL2
CDKL3 = system: CDKL3
CDKL5 = system: CDKL5
CHEK1 = system: CHEK1
CHEK2 = system: CHEK2
CIT = system: CIT
CLK1 = system: CLK1
CLK2 = system: CLK2
CLK3 = system: CLK3
CLK4 = system: CLK4
CSF1R-autoinhibited = system: CSF1R-autoinhibited
CSF1R = system: CSF1R
CSK = system: CSK
CSNK1A1L = system: CSNK1A1L
CSNK1A1 = system: CSNK1A1
CSNK1D = system: CSNK1D
CSNK1E = system: CSNK1E
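Further: KINOMEscan kinase panel screen.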

Structure (SMILES) | %Inh (CDK8) [%] | %Inh (CDK9) [%] | %Inh (CDKL1) [%] | %Inh (CDKL2) [%] | %Inh (CDKL3) [%] | %Inh (CDKL5) [%] | %Inh (CHEK1) [%] | %Inh (CHEK2) [%] | %Inh (CIT) [%] | %Inh (CLK1) [%] | %Inh (CLK2) [%] | %Inh (CLK3) [%] | %Inh (CLK4) [%] | %Inh (CSF1R-autoinhibited) [%] | %Inh (CSF1R) [%] | %Inh (CSK) [%] | %Inh (CSNK1A1L) [%] | %Inh (CSNK1A1) [%] | %Inh (CSNK1D) [%] | %Inh (CSNK1E) [%]
CN(C)CCOc1ccc(-c2cc(-c3ccc(Cl)c(O)c3)c(-c3ccncc3)[nH]2)cc1.Cl.Cl [SB-684387] | 38 | 18 | 28 | 39 | 0 | 0 | 7 | 33 | 90.8 | 32 | 1 | 5 | 3 | 30 | 5 | 7 | 2 | 23 | 77 | 94.6
COc1cccc(CC(=O)N2CCc3cc(-c4cn(C)c5ncnc(N)c45)ccc32)c1 [GSK2608899] | 96.6 | 12 | 1 | 4 | 0 | 0 | 0 | 0 | 5 | 29 | 0 | 13 | 0 | 0 | 96.9 | 14 | 8 | 0 | 39 | 77
O=C(Nc1n[nH]c2cc(-c3cccs3)ccc12)C1CC1 [SB-731284] | 15 | 3 | 50 | 98.1 | 0 | 14 | 0 | 0 | 24 | 0 | 21 | 13 | 0 | 0 | 0 | 13 | 0 | 20 | 0 | 8
Fc1cc(Cl)ccc1Nc1ccnc2cc(-c3ccc(CN4CCSCC4)o3)ccc12 [GW560106] | 53 | 0 | 100 | 8 | 0 | 0 | 0 | 79 | 29 | 8 | 0 | 0 | 22 | 52 | 92.3 | 13 | 0 | 0 | 6 | 27
Nc1ncnc2scc(-c3ccc(NC(=O)Cc4cc(F)ccc4F)cc3)c12.O=C(O)C(F)(F)F [SB-731254-M] | 93.8 | 0 | 30 | 28 | 2 | 5 | 9 | 0 | 12 | 16 | 0 | 14 | 12 | 79 | 100 | 9 | 6 | 15 | 29 | 0
Cc1cc(-c2c(-c3ccc(F)cc3)ncn2CCCN2CCOCC2)nc(N)n1 [SB-222517] | 0 | 0 | 30 | 0 | 35 | 7 | 0 | 0 | 2 | 0 | 30 | 0 | 16 | 17 | 14 | 7 | 0 | 17 | 7 | 1
c1ccc(Oc2ccc(Nc3ccnc4cc(-c5ccc(CN6CCCCC6)o5)ccc34)cc2)nc1 [GW567143] | 14 | 0 | 0 | 12 | 0 | 19 | 0 | 74 | 6 | 1 | 0 | 0 | 6 | 0 | 54 | 71 | 12 | 1 | 10 | 13
Cc1ccc(C)c(NC(=O)Nc2ccc(C)c(-c3ccc(C(=O)Nc4ccncc4)cc3)c2)c1 [GSK1398473] | 4 | 0 | 0 | 42 | 0 | 24 | 22 | 0 | 96.1 | 24 | 0 | 3 | 0 | 0 | 89 | 0 | 11 | 0 | 0 | 30
Cc1ccc(NC(=O)c2ccnc(N3CCCCC3)c2)cc1-c1ccc(C(=O)NCC2CC2)cc1 [GW775610] | 39 | 1 | 9 | 33 | 0 | 75 | 0 | 39 | 38 | 11 | 0 | 0 | 0 | 5 | 23 | 0 | 20 | 1 | 0 | 0
O=C(O)C(F)(F)F.O=c1[nH]ccc2nc(N[C@@H]3CCNC3)nc(Nc3cc(Cl)cc(Cl)c3)c12 [GSK2188764] | 0 | 34 | 37 | 24 | 0 | 0 | 100 | 85 | 67 | 82 | 95.9 | 34 | 82 | 0 | 69 | 18 | 56 | 94 | 79 | 91.3
COc1cccc(C2=C(Nc3cccc(O)c3)C(=O)NC2=O)c1 [SB-390771] | 17 | 0 | 86 | 7 | 0 | 0 | 0 | 0 | 4 | 73 | 61 | 17 | 72 | 45 | 37 | 100 | 10 | 0 | 32 | 29
CCn1cnc2c(NCc3ccccc3)ncnc21 [SKF-96418] | 40 | 20 | 13 | 10 | 12 | 0 | 0 | 0 | 16 | 0 | 10 | 0 | 14 | 0 | 0 | 0 | 0 | 18 | 20 | 16
COc1ccc(C)c(Nc2ccnc(Nc3ccc(-c4cnc[nH]4)cc3)n2)c1.Cl [GW784041] | 35 | 0 | 44 | 0 | 0 | 1 | 0 | 0 | 0 | 18 | 0 | 7 | 13 | 0 | 67 | 9 | 2 | 21 | 16 | 27
COc1cc(Nc2nccc(N3CCC(NS(=O)(=O)c4ccc(NC(C)=O)cc4)CC3)n2)cc(OC)c1OC [GSK1379825] | 31 | 0 | 19 | 24 | 0 | 0 | 0 | 0 | 17 | 2 | 0 | 23 | 39 | 7 | 19 | 0 | 3 | 8 | 0 | 21
Cc1ccc(O)cc1Nc1ccnc2ccc(C(C)(C)C)cc12 [GW856805] | 0 | 12 | 24 | 0 | 17 | 10 | 9 | 3 | 25 | 0 | 26 | 0 | 3 | 0 | 32 | 53 | 20 | 40 | 13 | 1
CN(c1ccc(NC(=O)Nc2cccc(Cl)c2)cc1)c1ccnc(N)n1.Cl [GW830707] | 85 | 0 | 0 | 39 | 0 | 0 | 0 | 7 | 9 | 0 | 0 | 0 | 0 | 0 | 99.5 | 7 | 0 | 0 | 18 | 0
Cc1cccc(Nc2nc(N[C@H]3CCCC[C@H]3N)ncc2C(N)=O)c1.Cl [GSK986310] | 0 | 17 | 9 | 28 | 0 | 0 | 57 | 1 | 66 | 42 | 28 | 27 | 24 | 0 | 78 | 12 | 59 | 46 | 50 | 64
